Several values for one entry are separate records, joined by “and”; a condition that tells them apart may be missing. Identical values can stand only once. Activity calls are given as the source filed them. Unless noted, the call rests on the fitted dose curve; in most records, active means well fitted curve in the direction sought with a large enough effect in the repeat runs; inconclusive means weak or mixed curves; inactive means no such curve, though single readings can be large; an effect the other way counts as inactive or inconclusive.
Tests used:
[1] = qHTS assay to identify small molecule antagonists of the thyroid receptor (TR) signaling pathway - cell viability counter screen (AID 743064); further: nearly all actives have a fitted effect of over 50% in size; further: potency means the concentration at half of the fitted maximal effect
Outline: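 CellTiter-Fluor readout, 30 min at 37 °C/5% CO2, following 23.5 h incubation of GH3.TRE-Luc cells with test compound and 1 nM T3 (final).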

[2] = qHTS assay to identify small molecule antagonists of the thyroid receptor (TR) signaling pathway (AID 743065); further: nearly all actives have a fitted effect of over 55% in size; further: potency means the concentration at half of the fitted maximal effect
Outline: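 Antagonism measured as loss of luciferase signal in GH3 cells stably carrying a TRE-luciferase reporter, co-treated with compound and T3 (1 nM final) for 23.5 h at 37 C. Viability was read in the same well by CellTiter-Fluor.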

[3] = test system: thyroid hormone receptor (rat, GH3 cells); assay: qHTS assay to identify small molecule agonists of the thyroid receptor (TR) signaling pathway (AID 743066; calls by dose curve)
[4] = qHTS assay to identify small molecule antagonists of the estrogen receptor alpha (ER-alpha) signaling pathway - cell viability counter screen (AID 743074; calls by dose curve;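 further: HEK293 cells carrying ER-alpha-UAS-bla reporter stimulated with 17beta-estradiol; nearly all actives have a fitted effect of over 45% in size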)
[5] = biological target: Estrogen receptor (Homo sapiens) (UniProt P03372); assay: qHTS assay to identify small molecule agonists of the estrogen receptor alpha (ER-alpha) signaling pathway (AID 743075; calls by dose curve;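 further: HEK293 GripTite cells with ER-alpha and UAS-driven beta-lactamase reporter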; further: potency means the concentration at half of the fitted maximal effect)
[6] = biological target: Estrogen receptor (Homo sapiens) (UniProt P03372); assay: qHTS assay to identify small molecule agonists of the estrogen receptor alpha (ER-alpha) signaling pathway using the BG1 cell line (AID 743079); further: nearly all actives have a fitted effect of over 20% in size; further: potency means the concentration at half of the fitted maximal effect
[7] = qHTS assay to identify small molecule antagonists of the estrogen receptor alpha (ER-alpha) signaling pathway using the BG1 cell line (AID 743080; calls by dose curve; further: series mostly up to about 70 µM; nearly all actives have a fitted effect of over 25% in size)
Outline: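 Antagonist mode: compounds in DMSO were pinned onto BG1-Luc-4E2 cells alongside 17beta-estradiol agonist, incubated 21.5 h, and ERE-driven luciferase measured with ONE-Glo. Cytotoxicity was multiplexed using CellTiter-Fluor fluorescence.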

[8] = qHTS assay to identify small molecule antagonists of the estrogen receptor alpha (ER-alpha) signaling pathway using the BG1 cell line - cell viability counter screen (AID 743081);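 further: compound given together with 17beta-estradiol as the ER stimulus; series mostly up to about 70 µM; nearly all actives have a fitted effect of over 45% in size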
Aromatase (Homo sapiens) = Aromatase (Homo sapiens) (UniProt P11511); assay: qHTS assay to identify aromatase inhibitors (AID 743083); further: nearly all actives have a fitted effect of over 55% in size; further: potency means the concentration at half of the fitted maximal effect
[9] = biological target: Estrogen receptor (Homo sapiens) (UniProt P03372); assay: qHTS assay to identify small molecule antagonists of the estrogen receptor alpha (ER-alpha) signaling pathway (AID 743069; active means well fitted curve in the direction sought with a large enough effect in the signal ratio in the repeat runs, not every such curve was filed as active; inconclusive means weak or mixed curves, or effect the other way; inactive means no such curve, though single readings can be large or run the other way; the % refers to the signal ratio)
Outline: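 ER-alpha-UAS-bla GripTite HEK293 line; 2% charcoal-stripped FBS overnight; plated, 4 hr 37C/5% CO2; cpd in DMSO + 17beta-estradiol, 18 hr 37C; LiveBLAzer B/G FRET substrate 2 hr RT; fluorescence intensity.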

Measured: Potency

Estrogen receptor (Homo sapiens), sequence (P03372 whole entry, looked up): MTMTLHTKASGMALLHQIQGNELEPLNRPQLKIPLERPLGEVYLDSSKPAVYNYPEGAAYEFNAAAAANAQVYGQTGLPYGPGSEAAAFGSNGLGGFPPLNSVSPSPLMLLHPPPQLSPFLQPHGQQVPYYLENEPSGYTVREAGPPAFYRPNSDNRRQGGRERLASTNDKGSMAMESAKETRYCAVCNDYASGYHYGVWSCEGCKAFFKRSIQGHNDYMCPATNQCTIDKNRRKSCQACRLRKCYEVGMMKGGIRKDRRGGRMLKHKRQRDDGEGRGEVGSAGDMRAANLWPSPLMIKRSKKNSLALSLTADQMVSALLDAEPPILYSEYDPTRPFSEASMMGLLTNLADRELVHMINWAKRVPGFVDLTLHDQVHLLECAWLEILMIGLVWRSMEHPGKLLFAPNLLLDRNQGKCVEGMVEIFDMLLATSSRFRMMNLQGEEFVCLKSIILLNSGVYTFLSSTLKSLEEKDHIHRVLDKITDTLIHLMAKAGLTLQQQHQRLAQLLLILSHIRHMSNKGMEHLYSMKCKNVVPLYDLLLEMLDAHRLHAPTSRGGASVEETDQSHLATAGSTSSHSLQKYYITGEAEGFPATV
Aromatase (Homo sapiens), sequence (P11511 whole entry, looked up): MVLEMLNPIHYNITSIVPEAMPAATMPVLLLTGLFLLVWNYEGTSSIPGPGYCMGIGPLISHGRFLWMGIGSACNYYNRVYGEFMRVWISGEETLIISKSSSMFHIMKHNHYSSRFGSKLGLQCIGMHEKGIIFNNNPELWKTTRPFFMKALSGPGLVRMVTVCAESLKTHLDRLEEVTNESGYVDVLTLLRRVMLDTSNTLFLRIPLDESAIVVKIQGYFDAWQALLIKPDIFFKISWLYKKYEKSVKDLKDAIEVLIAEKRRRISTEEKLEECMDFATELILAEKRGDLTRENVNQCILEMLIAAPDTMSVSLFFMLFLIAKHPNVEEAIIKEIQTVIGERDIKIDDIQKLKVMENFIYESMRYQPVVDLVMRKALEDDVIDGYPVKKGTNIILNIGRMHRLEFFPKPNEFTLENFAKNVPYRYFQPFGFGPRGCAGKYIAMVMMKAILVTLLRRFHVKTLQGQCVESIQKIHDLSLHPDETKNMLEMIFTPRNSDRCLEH

C=CCCC
not listed: [9]
inactive: all other assays above

CC(C)(C)N
not listed: [9]
inactive: all other assays above

Cc1cc(C)c(C)c(O)c1
not listed: [9]
inactive: all other assays above

C=CC(=O)OCCCCCCCCCC
not listed: [9]
inactive: all other assays above

Nc1ccc(-c2ccc(F)cc2)cc1
active: [6] 54.5 µM
not listed: [7] | [9]
inactive: all other assays above

C[C@@H](O)[C@H]1C(=O)N2C(C(=O)O)=C(S[C@@H]3CN[C@H](CNS(N)(=O)=O)C3)[C@H](C)[C@H]12
not listed: [6] | [9]
inactive: all other assays above

C/C(=C(\CCO)SS/C(CCO)=C(\C)N(C=O)Cc1cnc(C)nc1N)N(C=O)Cc1cnc(C)nc1N
not listed: [9]
inactive: all other assays above

Nc1cccc2c(=O)[nH][nH]c(=O)c12
not listed: [9]
inactive: all other assays above

O=C(O)c1ccc2c(c1)nc(C(=O)NC1CCN(C3CC3)CC1)n2Cc1cc(-c2ccc(Cl)s2)on1
not listed: [9]
inactive: all other assays above

O=C(OCCCCCOC(=O)c1ccccc1)c1ccccc1
not listed: [6] | [7]
inactive: all other assays above

O=C(O)CCc1nc2ccccc2[nH]1
not listed: [9]
inactive: all other assays above

Cc1cc(N)n(-c2ccccc2)n1
not listed: [6] | [7]
inactive: all other assays above

O=C(O)c1ccc2cc(O)ccc2c1
not listed: [6]
inactive: all other assays above

CCCCOc1ccc(N)cc1
not listed: [6] | [7]
inactive: all other assays above

CC(C)(C)c1ccc(CCC=O)cc1
not listed: [7] | Aromatase (Homo sapiens)
inactive: all other assays above

FC(F)(Cl)C(F)(Cl)Cl
not listed: [4]
inactive: all other assays above

O=C(Cl)c1cc(Cl)cc(Cl)c1
not listed: [9]
inactive: all other assays above

CCOc1cc(OCC)c(C(C)=O)cc1OCC
active: [1] 19 µM | Aromatase (Homo sapiens) 26.8 µM
inactive: [2] | [3] | [4] | [5] | [7]

CCc1ccc2c(c1)C(=O)c1ccccc1C2=O
active: [6] 27.3 µM
not listed: [7] | [9]
inactive: all other assays above

O=C(Cl)c1ccc(F)c(Cl)c1
not listed: [6] | [9]
inactive: all other assays above

COC(=O)/C=C/C(C)=C\C=C\C(C)=C\C=C\C=C(C)\C=C\C=C(C)\C=C\C(=O)O
not listed: [6] | [7]
inactive: all other assays above

COc1ccc(C(=O)c2ccc(C)cc2)c(O)c1
active: [6] 13.3 µM and 12.3 µM
not listed: [7]
inactive: all other assays above

CC1(C)CC(=O)CC(C)(C)N1
not listed: [9]
inactive: all other assays above

Oc1ccc(Oc2ccccc2)cc1
inactive: [3] | [9] | [4] | [8]
active: [1] 41 µM | [2] 20.6 µM | [5] 0.0736 µM [inconclusive] | [6] 7.3 µM

COc1ccc(C(=O)Nc2ccccc2)cc1[N+](=O)[O-]
active: [6] 3.09 µM
not listed: [7] | [9]
inactive: all other assays above

O=C1OC(=O)C2CC=CCC12 (stereo not drawn)
not listed: [9]
inactive: all other assays above

C=C[Si](OCC)(OCC)OCC
inactive: [1] | [2] | [3] | [4] | [8] | Aromatase (Homo sapiens)

Cc1cc(SC2=C(O)C[C@@](CCc3ccc(N)cc3)(C(C)C)OC2=O)c(C(C)(C)C)cc1CO
inactive: [1] | [2] | [3] | [4] | [8] | Aromatase (Homo sapiens)

Cc1c(-c2cccnc2)c2ccccc2n1CCCCC(=O)O
inactive: [1] | [2] | [3] | [4] | [8]
active: Aromatase (Homo sapiens) 43.3 µM

O=C(O)c1ccccc1[N+](=O)[O-]
inactive: [1] | [2] | [3] | [4] | [8] | Aromatase (Homo sapiens)

O=C1c2ccccc2C(=O)c2c1ccc(O)c2O
inactive: [1] | [2] | [3] | [4] | [8] | Aromatase (Homo sapiens)

C=CC(C)CCC=C(C)C (stereo not drawn)
inactive: [1] | [2] | [3] | [4] | [8] | Aromatase (Homo sapiens)

C=C[Si]1(C)O[Si](C)(C=C)O[Si](C)(C=C)O[Si](C)(C=C)O1 (stereo not drawn)
inactive: [1] | [2] | [3] | [4] | [8] | Aromatase (Homo sapiens)

CCCCC(CC)COCCC#N (stereo not drawn)
inactive: [1] | [2] | [3] | [4] | [8] | Aromatase (Homo sapiens)

Cc1cccc(C)c1NC(=O)CN1CCCC1
inactive: [1] | [2] | [3] | [4] | [8] | Aromatase (Homo sapiens)

CCCCCCCCCCCCCCCCC(=O)O
inactive: [1] | [2] | [3] | [4] | [8] | Aromatase (Homo sapiens)

CCOc1ccc(NC(C)=O)cc1N
not listed: [6] | [7] | [9]
inactive: all other assays above

O=Cc1ccc(Cl)c([N+](=O)[O-])c1
inactive: [1] | [2] | [3] | [4] | [5] | [8]

O=[N+]([O-])c1ccccc1CCO
inactive: [1] | [2] | [3] | [4] | [8] | Aromatase (Homo sapiens)

Cc1c(Cl)cccc1[N+](=O)[O-]
inactive: [1] | [2] | [3] | [4] | [8] | Aromatase (Homo sapiens)

C=CC(C)(O)CC/C=C(/C)CCC=C(C)C (stereo not drawn)
inactive: [1] | [2] | [3] | [4] | [8]

CCC(=O)O[C@@H]1C[C@H]2CC[C@]1(C)C2(C)C
inactive: [1] | [2] | [3] | [4] | [8] | Aromatase (Homo sapiens)

CS(C)=O
inactive: [1] | [2] | [3] | [4] | [8] | Aromatase (Homo sapiens)

C=C(C)C(=O)OCCCCCCCCCCOC(=O)C(=C)C
inactive: [1] | [2] | [3] | [4] | [8] | Aromatase (Homo sapiens)

CCOc1ccc2c(c1)C(C)CC(C)(C)N2 (stereo not drawn)
inactive: [1] | [2] | [3] | [4] | [8] | Aromatase (Homo sapiens)

Cc1ccc(S(=O)(=O)NC(=O)NC2CCCC2)cc1
inactive: [1] | [2] | [3] | [4] | [8] | Aromatase (Homo sapiens)

CC1(C)[C@@H]2CC[C@]3(C2)[C@@H]1C(=O)CCC3(C)C
not listed: [4] | Aromatase (Homo sapiens) | [9]
inactive: all other assays above

CC(=O)OCC(=O)[C@@]1(O)CC[C@H]2[C@@H]3CCC4=CC(=O)C=C[C@]4(C)[C@@]3(F)[C@@H](O)C[C@@]21C
inactive: [1] | [2] | [3] | [4] | [8] | Aromatase (Homo sapiens)

[O-][n+]1ccc(Cl)cc1
inactive: [1] | [2] | [3] | [4] | [8]

CC(C)(O)C(=O)O
inactive: [1] | [2] | [3] | [4] | [8]

CCc1c(C)[nH]c2c1C(=O)C(CN1CCOCC1)CC2 (stereo not drawn)
inactive: [1] | [2] | [3] | [4] | [8]

CC(CN=Cc1ccccc1O)N=Cc1ccccc1O (stereo not drawn)
inactive: [1] | [2] | [3] | [4] | [8] | Aromatase (Homo sapiens)

CC(=O)S[C@H](C(=O)N[C@H]1Cc2ccccc2[C@H]2CCC[C@@H](C(=O)O)N2C1=O)C(C)C
inactive: [1] | [2] | [3] | [4] | [8] | Aromatase (Homo sapiens)

CC/C=C/CCO
inactive: [1] | [2] | [3] | [4] | [8]

FC1(F)C(F)(F)C(F)(F)C2(F)C(F)(C1(F)F)C(F)(F)C(F)(F)C1(F)C(F)(F)C(F)(F)C(F)(F)C(F)(F)C12F (stereo not drawn)
inactive: [1] | [2] | [3] | [4] | [8] | Aromatase (Homo sapiens)

CCCCCCCCC(=O)OCC(C)OC(=O)CCCCCCCC (stereo not drawn)
inactive: [1] | [2] | [3] | [4] | [8] | Aromatase (Homo sapiens)

Sc1nc(S)nc(S)n1
inactive: [1] | [2] | [3] | [4] | [8] | Aromatase (Homo sapiens)

O=C(Nc1ccc2c(c1)Cc1ccccc1-2)C(F)(F)F
inactive: [1] | [2] | [3] | [4] | [8] | Aromatase (Homo sapiens)

CCC(C)C1N=C(C)C(C)S1 (stereo not drawn)
inactive: [1] | [2] | [3] | [4] | [8]

N#Cc1ccc(CC(=O)c2cccc(C(F)(F)F)c2)cc1
inactive: [1] | [2] | [3] | [4] | [8] | Aromatase (Homo sapiens)

CC(C)CCCCCCCOC(=O)c1ccc(C(=O)OCCCCCCCC(C)C)c(C(=O)OCCCCCCCC(C)C)c1
inactive: [1] | [2] | [3] | [4] | [8] | Aromatase (Homo sapiens)

CC(=O)Nc1ccccc1O
inactive: [1] | [2] | [3] | [4] | [8] | Aromatase (Homo sapiens)

Nc1nc(Cl)nc2c1ncn2[C@H]1C[C@H](O)[C@@H](CO)O1
active: [1] 422 nM and 136 nM | [2] 298 nM and 48.2 nM
inactive: [3] | [4] | [8] | Aromatase (Homo sapiens)

O=C(O)COCC(=O)O
inactive: [1] | [2] | [3] | [8] | Aromatase (Homo sapiens)

CC(=O)CC/C=C(\C)CC/C=C(\C)CC/C=C(\C)CCC=C(C)C
inactive: [1] | [3] | [4] | [8] | Aromatase (Homo sapiens)

O=C(O)c1ccc(O)c(O)c1
not listed: [1]
inactive: all other assays above
